For assay [1], the system named is Epidermal growth factor receptor (Homo sapiens), P00533 [T790M]. The following applies: at 1 µM.
Assay [2] deals with Epidermal growth factor receptor (Homo sapiens), P00533 [L858R,T790M]. To be noted: at 0.1 µM.
The test system is the same in assay [3]. The following applies: at 1 µM.
The target in assay [4] is Ephrin type-A receptor 2 (Homo sapiens) (UniProt P29317). To be noted: at 0.1 µM.
For assay [5] the target is unchanged. The following applies: at 1 µM.
In assay [6] the target is T1, Ephrin type-A receptor 3 (Homo sapiens) (UniProt P29320).
T1 sequence (whole entry): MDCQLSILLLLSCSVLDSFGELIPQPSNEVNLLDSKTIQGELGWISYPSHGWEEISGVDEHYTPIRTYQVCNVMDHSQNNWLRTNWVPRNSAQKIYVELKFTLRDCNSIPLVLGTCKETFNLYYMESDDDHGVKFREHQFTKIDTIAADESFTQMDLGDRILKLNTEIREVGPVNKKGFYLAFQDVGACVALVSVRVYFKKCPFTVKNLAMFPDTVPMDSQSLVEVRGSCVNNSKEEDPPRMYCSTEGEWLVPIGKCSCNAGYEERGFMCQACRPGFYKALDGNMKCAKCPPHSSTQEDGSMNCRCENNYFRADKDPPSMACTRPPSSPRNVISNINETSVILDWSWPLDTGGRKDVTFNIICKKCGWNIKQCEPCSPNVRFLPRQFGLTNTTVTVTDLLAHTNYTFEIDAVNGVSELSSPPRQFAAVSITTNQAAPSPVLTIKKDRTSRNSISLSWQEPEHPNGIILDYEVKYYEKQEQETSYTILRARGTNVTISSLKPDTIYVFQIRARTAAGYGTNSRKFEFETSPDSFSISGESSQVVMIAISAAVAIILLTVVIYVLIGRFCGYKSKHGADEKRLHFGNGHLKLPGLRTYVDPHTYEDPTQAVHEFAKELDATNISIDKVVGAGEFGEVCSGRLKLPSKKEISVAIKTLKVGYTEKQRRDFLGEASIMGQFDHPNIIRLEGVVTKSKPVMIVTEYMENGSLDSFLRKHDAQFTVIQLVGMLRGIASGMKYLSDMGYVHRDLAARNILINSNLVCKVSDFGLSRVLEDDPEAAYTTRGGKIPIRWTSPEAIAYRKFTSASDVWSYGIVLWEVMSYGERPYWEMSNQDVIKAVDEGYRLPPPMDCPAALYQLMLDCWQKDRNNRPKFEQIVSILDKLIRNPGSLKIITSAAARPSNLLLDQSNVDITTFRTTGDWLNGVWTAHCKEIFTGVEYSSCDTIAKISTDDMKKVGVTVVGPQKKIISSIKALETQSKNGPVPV
The following applies: at 0.1 µM.

Assay [7] deals with T1, Ephrin type-A receptor 3 (Homo sapiens). To be noted: at 1 µM.
Assay [8] concerns the target Ephrin type-A receptor 4 (Homo sapiens) (UniProt P54764). To be noted: at 0.1 µM.
Assay [9] has the same target. The following applies: at 1 µM.
Assay [10] addresses T2, Ephrin type-B receptor 2 (Homo sapiens) (UniProt P29323).
T2 sequence (whole entry): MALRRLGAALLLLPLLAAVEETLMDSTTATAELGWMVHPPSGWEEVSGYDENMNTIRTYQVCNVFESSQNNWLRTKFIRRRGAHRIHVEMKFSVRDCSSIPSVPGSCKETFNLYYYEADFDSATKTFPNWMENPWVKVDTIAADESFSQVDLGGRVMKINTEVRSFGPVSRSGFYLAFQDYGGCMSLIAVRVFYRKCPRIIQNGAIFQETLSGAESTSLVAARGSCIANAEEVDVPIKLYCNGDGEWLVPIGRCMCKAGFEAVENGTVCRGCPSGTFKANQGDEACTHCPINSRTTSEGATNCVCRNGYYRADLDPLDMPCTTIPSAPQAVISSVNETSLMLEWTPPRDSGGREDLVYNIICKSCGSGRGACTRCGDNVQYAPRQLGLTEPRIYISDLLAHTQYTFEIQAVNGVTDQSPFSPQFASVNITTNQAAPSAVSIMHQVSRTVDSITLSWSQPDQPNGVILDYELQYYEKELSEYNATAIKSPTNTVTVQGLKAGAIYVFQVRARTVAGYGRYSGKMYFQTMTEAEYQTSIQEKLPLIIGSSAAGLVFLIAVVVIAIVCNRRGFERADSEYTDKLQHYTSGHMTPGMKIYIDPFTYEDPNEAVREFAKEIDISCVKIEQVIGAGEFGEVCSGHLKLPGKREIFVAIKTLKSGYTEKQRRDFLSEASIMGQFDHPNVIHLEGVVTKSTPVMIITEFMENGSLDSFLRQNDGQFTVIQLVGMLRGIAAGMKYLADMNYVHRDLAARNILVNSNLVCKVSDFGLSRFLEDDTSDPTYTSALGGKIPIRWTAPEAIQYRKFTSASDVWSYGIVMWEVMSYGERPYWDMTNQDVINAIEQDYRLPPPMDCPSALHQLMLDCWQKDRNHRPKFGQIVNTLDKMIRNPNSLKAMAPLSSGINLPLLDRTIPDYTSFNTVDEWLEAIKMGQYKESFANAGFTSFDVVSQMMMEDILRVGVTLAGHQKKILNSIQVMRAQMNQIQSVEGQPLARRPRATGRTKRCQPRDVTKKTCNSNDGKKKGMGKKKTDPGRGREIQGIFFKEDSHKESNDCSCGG
The following applies: at 0.1 µM.

The target in assay [11] is T2, Ephrin type-B receptor 2 (Homo sapiens). The following applies: at 1 µM.
Assay [12] has as its target T3, Ephrin type-B receptor 3 (Homo sapiens) (UniProt P54753).
T3 sequence (whole entry): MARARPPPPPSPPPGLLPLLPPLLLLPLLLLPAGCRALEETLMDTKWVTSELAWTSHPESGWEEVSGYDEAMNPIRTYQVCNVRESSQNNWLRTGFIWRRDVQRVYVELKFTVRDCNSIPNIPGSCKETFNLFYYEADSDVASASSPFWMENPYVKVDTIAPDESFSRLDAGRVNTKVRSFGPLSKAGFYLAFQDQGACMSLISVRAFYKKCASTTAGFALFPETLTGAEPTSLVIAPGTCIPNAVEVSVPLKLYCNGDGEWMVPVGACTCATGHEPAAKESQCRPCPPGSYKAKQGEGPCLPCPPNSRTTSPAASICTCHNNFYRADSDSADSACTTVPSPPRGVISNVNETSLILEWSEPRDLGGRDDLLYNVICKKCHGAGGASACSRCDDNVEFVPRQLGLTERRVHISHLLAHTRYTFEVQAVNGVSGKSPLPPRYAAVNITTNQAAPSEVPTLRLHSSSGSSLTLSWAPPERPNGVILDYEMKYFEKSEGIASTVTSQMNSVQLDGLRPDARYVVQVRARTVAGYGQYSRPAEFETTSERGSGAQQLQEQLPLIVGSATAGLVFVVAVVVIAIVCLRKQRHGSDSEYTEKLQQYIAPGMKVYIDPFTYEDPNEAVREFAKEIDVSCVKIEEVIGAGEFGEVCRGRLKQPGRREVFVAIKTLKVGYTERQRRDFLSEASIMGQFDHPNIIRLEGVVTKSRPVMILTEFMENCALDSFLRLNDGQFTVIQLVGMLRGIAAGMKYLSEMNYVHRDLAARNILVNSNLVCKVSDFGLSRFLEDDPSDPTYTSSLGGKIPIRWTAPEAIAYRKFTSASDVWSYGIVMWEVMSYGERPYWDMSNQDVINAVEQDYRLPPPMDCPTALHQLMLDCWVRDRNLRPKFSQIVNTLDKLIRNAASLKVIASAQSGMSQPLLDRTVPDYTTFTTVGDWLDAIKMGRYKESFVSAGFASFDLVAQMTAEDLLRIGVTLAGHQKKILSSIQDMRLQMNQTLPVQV
The following applies: at 0.1 µM.

Assay [13] deals with T3, Ephrin type-B receptor 3 (Homo sapiens). To be noted: at 1 µM.
The target of assay [14] is T4, Ephrin type-B receptor 4 (Homo sapiens) (UniProt P54760).
T4 sequence (whole entry): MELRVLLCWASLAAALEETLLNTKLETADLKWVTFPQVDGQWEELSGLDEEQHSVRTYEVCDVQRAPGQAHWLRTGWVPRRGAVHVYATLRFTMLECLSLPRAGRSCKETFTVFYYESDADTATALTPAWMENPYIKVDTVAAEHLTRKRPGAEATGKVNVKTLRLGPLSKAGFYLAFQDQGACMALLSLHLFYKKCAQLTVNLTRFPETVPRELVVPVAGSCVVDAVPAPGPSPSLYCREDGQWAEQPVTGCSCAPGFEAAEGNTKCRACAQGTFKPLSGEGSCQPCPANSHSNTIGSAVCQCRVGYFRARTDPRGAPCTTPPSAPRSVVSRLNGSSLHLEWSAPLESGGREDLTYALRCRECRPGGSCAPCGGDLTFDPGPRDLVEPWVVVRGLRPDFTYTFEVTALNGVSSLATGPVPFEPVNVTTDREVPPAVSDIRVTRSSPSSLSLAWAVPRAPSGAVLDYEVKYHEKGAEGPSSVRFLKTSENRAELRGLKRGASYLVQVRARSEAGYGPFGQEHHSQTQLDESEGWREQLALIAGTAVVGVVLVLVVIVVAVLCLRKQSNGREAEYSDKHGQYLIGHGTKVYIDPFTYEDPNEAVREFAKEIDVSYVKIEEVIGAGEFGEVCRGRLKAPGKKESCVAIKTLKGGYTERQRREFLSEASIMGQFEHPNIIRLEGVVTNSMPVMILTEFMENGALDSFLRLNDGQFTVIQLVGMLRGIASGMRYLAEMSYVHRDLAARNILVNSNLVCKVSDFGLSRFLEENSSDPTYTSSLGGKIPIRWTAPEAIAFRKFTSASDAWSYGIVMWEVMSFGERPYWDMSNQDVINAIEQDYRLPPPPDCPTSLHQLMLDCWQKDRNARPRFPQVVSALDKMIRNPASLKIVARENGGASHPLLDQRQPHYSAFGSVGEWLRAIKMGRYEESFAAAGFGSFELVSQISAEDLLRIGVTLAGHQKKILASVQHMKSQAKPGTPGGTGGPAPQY
The following applies: at 0.1 µM.

For assay [15], the target named is T4, Ephrin type-B receptor 4 (Homo sapiens). To be noted: at 1 µM.
Assay [16] concerns the target Receptor tyrosine-protein kinase erbB-2 (Homo sapiens) (UniProt P04626). The following applies: at 0.1 µM.
Assay [17] has the same target. To be noted: at 1 µM.
Assay [18] concerns the target Receptor tyrosine-protein kinase erbB-4 (Homo sapiens) (UniProt Q15303). The following applies: at 0.1 µM.
Assay [19] has the same target. To be noted: at 1 µM.
For assay [20], the target named is Tyrosine-protein kinase Fer (Homo sapiens) (UniProt P16591). To be noted: at 0.1 µM.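 Further: reported figures are averaged percent inhibition of FER.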

Each structure is given as a SMILES string.

The inhibition is the drop in the measured response relative to a control, in per cent.

Sequence of Receptor tyrosine-protein kinase erbB-2 (Homo sapiens) (P04626 whole entry): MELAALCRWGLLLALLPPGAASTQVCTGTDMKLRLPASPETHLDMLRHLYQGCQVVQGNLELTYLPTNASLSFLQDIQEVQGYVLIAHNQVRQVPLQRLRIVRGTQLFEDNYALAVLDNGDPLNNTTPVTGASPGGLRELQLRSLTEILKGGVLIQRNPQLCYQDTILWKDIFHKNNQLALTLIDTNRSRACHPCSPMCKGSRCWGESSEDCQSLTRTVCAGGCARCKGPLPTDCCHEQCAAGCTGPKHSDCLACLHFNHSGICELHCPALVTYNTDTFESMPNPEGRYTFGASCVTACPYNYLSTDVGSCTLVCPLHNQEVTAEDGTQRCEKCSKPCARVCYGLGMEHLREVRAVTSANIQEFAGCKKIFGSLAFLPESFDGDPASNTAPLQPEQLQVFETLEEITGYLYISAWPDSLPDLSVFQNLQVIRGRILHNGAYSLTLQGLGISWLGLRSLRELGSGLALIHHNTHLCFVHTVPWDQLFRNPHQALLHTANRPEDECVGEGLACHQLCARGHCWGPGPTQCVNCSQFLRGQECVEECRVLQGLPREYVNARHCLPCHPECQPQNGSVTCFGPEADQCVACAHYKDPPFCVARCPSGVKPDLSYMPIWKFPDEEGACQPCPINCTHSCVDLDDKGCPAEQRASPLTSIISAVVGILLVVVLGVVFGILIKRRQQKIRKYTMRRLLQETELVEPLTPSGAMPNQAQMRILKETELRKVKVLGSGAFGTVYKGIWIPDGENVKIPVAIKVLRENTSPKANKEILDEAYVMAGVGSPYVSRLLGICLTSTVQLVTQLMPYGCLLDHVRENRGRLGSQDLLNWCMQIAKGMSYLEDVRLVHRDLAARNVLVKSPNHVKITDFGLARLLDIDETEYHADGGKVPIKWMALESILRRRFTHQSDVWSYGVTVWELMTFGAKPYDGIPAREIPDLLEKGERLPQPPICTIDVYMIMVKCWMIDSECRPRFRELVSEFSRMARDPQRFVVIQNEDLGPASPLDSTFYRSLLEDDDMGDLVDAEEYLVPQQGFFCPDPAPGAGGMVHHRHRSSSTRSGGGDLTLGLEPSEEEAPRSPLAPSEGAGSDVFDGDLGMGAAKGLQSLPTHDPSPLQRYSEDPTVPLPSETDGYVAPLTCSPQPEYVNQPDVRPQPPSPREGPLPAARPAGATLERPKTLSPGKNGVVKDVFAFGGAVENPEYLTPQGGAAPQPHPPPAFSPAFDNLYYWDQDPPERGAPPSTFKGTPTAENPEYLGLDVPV
Sequence of Epidermal growth factor receptor (Homo sapiens), P00533 [L858R,T790M] (P00533 whole entry T790M/L858R, looked up): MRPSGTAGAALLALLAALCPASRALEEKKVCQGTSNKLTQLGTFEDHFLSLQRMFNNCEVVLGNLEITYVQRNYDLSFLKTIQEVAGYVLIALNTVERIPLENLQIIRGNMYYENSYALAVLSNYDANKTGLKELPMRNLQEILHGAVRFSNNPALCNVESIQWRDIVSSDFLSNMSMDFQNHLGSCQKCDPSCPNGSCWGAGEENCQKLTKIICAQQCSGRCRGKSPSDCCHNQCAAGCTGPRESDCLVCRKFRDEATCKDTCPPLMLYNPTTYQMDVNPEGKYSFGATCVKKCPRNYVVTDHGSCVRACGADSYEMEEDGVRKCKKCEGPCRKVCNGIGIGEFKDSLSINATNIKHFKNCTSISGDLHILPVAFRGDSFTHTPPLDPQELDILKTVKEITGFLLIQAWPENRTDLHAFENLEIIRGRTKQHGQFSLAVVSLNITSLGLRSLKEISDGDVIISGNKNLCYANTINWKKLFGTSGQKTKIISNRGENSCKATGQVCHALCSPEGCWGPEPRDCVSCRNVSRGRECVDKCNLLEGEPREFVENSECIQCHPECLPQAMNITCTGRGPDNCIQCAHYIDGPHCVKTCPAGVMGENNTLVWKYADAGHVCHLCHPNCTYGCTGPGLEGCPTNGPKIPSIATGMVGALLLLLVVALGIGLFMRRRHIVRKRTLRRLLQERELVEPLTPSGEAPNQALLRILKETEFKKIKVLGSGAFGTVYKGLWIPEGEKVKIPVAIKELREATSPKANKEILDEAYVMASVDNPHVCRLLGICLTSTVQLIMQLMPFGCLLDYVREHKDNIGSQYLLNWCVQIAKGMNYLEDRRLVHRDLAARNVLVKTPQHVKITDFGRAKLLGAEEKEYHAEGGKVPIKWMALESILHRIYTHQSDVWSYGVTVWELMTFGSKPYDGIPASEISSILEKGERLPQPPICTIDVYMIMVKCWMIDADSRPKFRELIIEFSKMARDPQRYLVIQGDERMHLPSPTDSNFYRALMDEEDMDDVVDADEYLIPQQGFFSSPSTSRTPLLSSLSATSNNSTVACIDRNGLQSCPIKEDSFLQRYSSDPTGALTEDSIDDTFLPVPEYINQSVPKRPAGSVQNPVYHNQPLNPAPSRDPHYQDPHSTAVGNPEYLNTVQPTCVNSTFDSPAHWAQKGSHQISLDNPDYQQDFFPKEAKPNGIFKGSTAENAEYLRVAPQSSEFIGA
Sequence of Tyrosine-protein kinase Fer (Homo sapiens) (P16591 whole entry, looked up): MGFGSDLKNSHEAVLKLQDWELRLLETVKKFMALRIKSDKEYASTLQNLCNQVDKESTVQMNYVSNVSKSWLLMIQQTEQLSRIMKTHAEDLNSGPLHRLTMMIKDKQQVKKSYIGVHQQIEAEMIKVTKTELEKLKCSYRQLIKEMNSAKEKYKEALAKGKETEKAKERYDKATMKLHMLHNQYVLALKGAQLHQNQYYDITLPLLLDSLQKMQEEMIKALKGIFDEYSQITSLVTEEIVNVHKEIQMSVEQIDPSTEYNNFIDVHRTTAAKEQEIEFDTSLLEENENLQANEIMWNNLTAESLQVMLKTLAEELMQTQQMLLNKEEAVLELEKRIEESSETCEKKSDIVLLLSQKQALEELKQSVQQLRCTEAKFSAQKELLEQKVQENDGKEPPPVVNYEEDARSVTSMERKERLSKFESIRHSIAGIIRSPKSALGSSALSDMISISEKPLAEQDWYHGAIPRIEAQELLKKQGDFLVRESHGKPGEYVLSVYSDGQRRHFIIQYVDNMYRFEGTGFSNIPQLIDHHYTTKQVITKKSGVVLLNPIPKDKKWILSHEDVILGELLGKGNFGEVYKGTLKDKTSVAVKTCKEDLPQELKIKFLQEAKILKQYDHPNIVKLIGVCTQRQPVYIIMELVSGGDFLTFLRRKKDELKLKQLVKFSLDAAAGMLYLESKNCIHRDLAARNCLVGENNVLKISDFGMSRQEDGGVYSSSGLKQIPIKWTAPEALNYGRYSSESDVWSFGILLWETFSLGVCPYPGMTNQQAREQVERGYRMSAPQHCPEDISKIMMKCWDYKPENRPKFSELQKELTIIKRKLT
Sequence of Receptor tyrosine-protein kinase erbB-4 (Homo sapiens) (Q15303 whole entry): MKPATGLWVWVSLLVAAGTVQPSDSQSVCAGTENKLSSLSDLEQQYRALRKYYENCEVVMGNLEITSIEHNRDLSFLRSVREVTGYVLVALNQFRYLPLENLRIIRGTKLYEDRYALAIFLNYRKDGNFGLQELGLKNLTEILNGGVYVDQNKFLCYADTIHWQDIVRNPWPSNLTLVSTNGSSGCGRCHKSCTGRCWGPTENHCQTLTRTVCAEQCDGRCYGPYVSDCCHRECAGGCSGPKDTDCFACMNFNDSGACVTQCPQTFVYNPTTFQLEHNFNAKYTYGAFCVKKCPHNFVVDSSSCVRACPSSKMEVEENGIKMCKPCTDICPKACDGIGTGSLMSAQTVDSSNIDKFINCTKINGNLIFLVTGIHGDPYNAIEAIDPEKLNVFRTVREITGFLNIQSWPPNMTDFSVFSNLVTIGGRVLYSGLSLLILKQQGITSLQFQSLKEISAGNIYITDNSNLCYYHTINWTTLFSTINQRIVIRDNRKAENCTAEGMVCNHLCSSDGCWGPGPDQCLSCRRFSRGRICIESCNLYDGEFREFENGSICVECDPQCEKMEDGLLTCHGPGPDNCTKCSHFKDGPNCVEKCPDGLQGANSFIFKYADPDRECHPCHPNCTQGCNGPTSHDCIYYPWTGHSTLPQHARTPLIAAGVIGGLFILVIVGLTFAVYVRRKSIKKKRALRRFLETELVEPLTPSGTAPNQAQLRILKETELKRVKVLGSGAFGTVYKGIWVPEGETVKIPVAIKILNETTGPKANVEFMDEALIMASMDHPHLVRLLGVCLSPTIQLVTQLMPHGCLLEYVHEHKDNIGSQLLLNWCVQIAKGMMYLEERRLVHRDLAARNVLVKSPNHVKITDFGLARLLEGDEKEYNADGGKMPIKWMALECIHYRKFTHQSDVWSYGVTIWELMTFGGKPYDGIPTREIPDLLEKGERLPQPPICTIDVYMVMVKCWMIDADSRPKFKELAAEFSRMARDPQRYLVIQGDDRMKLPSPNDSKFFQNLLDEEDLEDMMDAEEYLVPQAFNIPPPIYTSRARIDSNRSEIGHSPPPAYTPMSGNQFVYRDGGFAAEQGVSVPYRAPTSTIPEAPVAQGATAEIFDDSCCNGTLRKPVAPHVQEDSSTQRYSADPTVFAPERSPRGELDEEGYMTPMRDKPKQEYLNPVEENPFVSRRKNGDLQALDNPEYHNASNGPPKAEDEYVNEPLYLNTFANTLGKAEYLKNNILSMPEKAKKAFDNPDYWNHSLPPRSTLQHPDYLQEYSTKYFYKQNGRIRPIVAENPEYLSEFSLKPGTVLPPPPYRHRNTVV

As to `c1ccc(Oc2ccc(Nc3ncc(-c4ccccc4)o3)cc2)cc1`, the inhibition in assay [1] was 0.24%; in [2] it was -0.18%; in assay [3] it was 4.16%; in assay [4], -2.63%; in [5], -2.48%; in [6], 2.07%. Further, the inhibition in [7] turned out to be 2.91%; in [8] it was 4.49%; in assay [9], 4.79%; in assay [10] it was 7.5%; in assay [11], 9.65%; in assay [12], 2.67%. Further, the inhibition was 0.66% in [13]; 2.42% in [14]; 0.76% in assay [15]; -0.01% in assay [16]; 1.41% in assay [17]; 4.29% in [18]. In addition, the inhibition in assay [19] was determined as 5.09%; in assay [20], 2.19%.
Turning to `COc1ccc(C2=C(N3CCc4ccccc43)C(=O)NC2=O)cc1`, the inhibition in assay [1] worked out at 2.96%; in [2], 1.12%; in assay [3] it was 2.08%; in assay [4], 2.52%; in [5], 0.56%; in assay [6] it was 7.52%. For the same molecule, the inhibition in [7] was determined as 5.91%; in assay [8], 10.6%; in assay [9], 12.4%; in assay [10], 11%; in assay [11], 11.3%; in assay [12], 3.73%. In addition, the inhibition worked out at 6.05% in assay [13]; 3.74% in assay [14]; 4.2% in [15]; 4.12% in assay [16]; 2.07% in assay [17]; 8.75% in assay [18]. Moreover, the inhibition was 12.9% in [19] and 5.39% in [20].
Consider `NC(=O)c1cc(-c2ccncc2)cc(-c2ccccc2)c1N`, for which the inhibition in [1] turned out to be 2.91%; in assay [2], 3.41%; in assay [3] it was 9.94%; in [4], 15.2%; in assay [5], 56.3%; in assay [6], 5.37%. Further, the inhibition in [7] was 8.77%; in [8], 19.8%; in [9], 62.8%; in [10] it was 16.5%; in assay [11], 57.7%; in assay [12], 7.22%. The inhibition in assay [13] is 21.1%; in [14], 7.68%; in assay [15] it was 36%; in assay [16] it was 4.68%; in assay [17], 8.53%; in assay [18], 21.7%. Besides, the inhibition worked out at 33.8% in assay [19] and 6.01% in assay [20].
